Among the test systems are NCI-H23 lung; NCI-H226 lung; NCI-H322M lung; HOP-62 NSCLC; NCI-H460 lung; NCI-H522 lung; A549/ATCC NSCLC; 786-0 renal; COLO 205 colon.
Holding throughout (assay): NCI-60 one-dose screen, 48 h (100 = growth as untreated, 0 = no growth, -100 = all killed)
Common to all, as to conditions: 10 µM unless noted

Among the data in PubChem BioAssay (NCI) are growth values, retold here.

The structures appear in SMILES notation. Compounds without any hit were thinned out: in the full panel of roughly 83,000, 20% have a hit.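 Compound tested at a single concentration for 48 hours in 96-well plates; a percent growth value below 10 was scored as active.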 Values without a mark were called inactive. The source made the active and inactive calls.

As to `O=c1nc(-c2ccccc2)c2cc(-c3ccc(N4CCOCC4)cc3)ccc2[nH]1`, the growth with NCI-H23 lung is 86.3%; in the assay on NCI-H226 lung, 72.1%; in the assay on NCI-H322M lung, 68.9%; with HOP-62 NSCLC, 73.7%; in the assay with NCI-H460 lung, 79.7%; with NCI-H522 lung, 68.3%. Moreover, the growth is 64.3% in the assay on A549/ATCC NSCLC, 78.6% in the assay with 786-0 renal and 82.5% in the assay on COLO 205 colon.
As to `Cc1ccc(OC2=C(C#N)C(=N)N3C(=NN2)Sc2c(C)ccc(C)c23)cc1`, the growth in the assay with NCI-H23 lung is 85.3%; in the assay on NCI-H226 lung, 93.4%; with NCI-H322M lung, 102%; with HOP-62 NSCLC, 99.6%; with NCI-H460 lung, 100%; in the assay with NCI-H522 lung, 90.4%. Besides, the results for the growth in the assay with A549/ATCC NSCLC, with 786-0 renal and with COLO 205 colon were 98.6%, 110% and 106%, respectively.
With `CC(C)(C)OC(=O)N1CCCN(CCNc2nccc(-c3c(-c4cccc(O)c4)nc4sccn34)n2)S1(=O)=O`, the growth was 94.1% with NCI-H23 lung; 91.1% with NCI-H226 lung; 92.6% with NCI-H322M lung; 115% in the assay with HOP-62 NSCLC; 91.4% in the assay on NCI-H460 lung; 92.4% in the assay on NCI-H522 lung. The growth in the assay on A549/ATCC NSCLC is 101%; in the assay on 786-0 renal, 87.3%; in the assay on COLO 205 colon it was 46.2%.
In the case of `COc1cc(C2CC(c3cccc(Nc4ccnc5cc(Cl)ccc45)c3)=NN2C=O)cc(OC)c1OC` (stereo not given), the growth with NCI-H23 lung is 4.02% (active); with NCI-H226 lung, 2.98% (active); in the assay on NCI-H322M lung it was 32.5%; with HOP-62 NSCLC it was 1.34% (active); in the assay on NCI-H460 lung it was 7.22% (active); in the assay with NCI-H522 lung, -4.52% (active). Moreover, the growth is 18.4% with A549/ATCC NSCLC, 11.3% in the assay on 786-0 renal and -22.6% (active) in the assay with COLO 205 colon.
For the molecule `Cc1ccc([C@H]2c3[nH]c4ccccc4c3C[C@H]3C(=O)N(CCCCCCC(=O)NO)CC(=O)N23)cc1`, the growth in the assay with NCI-H23 lung is 63.8%; in the assay with NCI-H226 lung, 94.2%; in the assay with NCI-H322M lung, 55.6%; in the assay on HOP-62 NSCLC, 52.9%; with NCI-H460 lung, 48.7%; in the assay with NCI-H522 lung, 24.2%. The values for the growth in the assay with A549/ATCC NSCLC, in the assay on 786-0 renal and in the assay with COLO 205 colon were 85.6%, 82.1% and 47.3%, respectively.
For the molecule `Cn1cnc([N+](=O)[O-])c1S(=O)(=O)Oc1ccccc1`, the growth in the assay on NCI-H23 lung is 101%; in the assay with NCI-H226 lung, 91.6%; in the assay on NCI-H322M lung, 109%; in the assay with HOP-62 NSCLC it was 96.1%; in the assay with NCI-H460 lung, 105%; with NCI-H522 lung it was -75.7% (active). The figures for the growth with A549/ATCC NSCLC, with 786-0 renal and in the assay with COLO 205 colon were 106%, 95.2% and -16.9% (active), respectively.
Take `O=C(/C=C/c1ccc(F)cc1)N1CCN(C(=O)/C=C/c2ccc(C(F)(F)F)cc2)CC1`: the growth in the assay with NCI-H23 lung was 106%; with NCI-H226 lung, 108%; with NCI-H322M lung it was 106%; in the assay on HOP-62 NSCLC it was 109%; in the assay on NCI-H460 lung, 116%; in the assay with NCI-H522 lung, 92%. Besides, the growth with A549/ATCC NSCLC was 96.9%; with 786-0 renal, 107%; with COLO 205 colon, 126%.
Turning to `COc1cccc(/C(C)=N/NC(=O)CSc2nc3ccccc3c(=O)n2CCc2ccc(S(N)(=O)=O)cc2)c1`, the growth was 31.6% in the assay on NCI-H23 lung; 89.1% in the assay with NCI-H226 lung; 58.2% in the assay on NCI-H322M lung; 35% in the assay on HOP-62 NSCLC; -53.2% (active) with NCI-H460 lung; 42.2% in the assay on NCI-H522 lung. Also, the growth in the assay on A549/ATCC NSCLC is 15.6%; in the assay on 786-0 renal it was -26.9% (active); in the assay with COLO 205 colon, 42.9%.
On to `c1coc(CNc2c3ccccc3nc3ccccc23)c1`, for which the growth is 63.6% in the assay on NCI-H23 lung; 62.9% in the assay with NCI-H226 lung; 65% in the assay with NCI-H322M lung; 69.6% with HOP-62 NSCLC; 56.5% with NCI-H460 lung; 47.3% in the assay on NCI-H522 lung. In addition, the growth is 61.9% in the assay with A549/ATCC NSCLC, 65.7% in the assay on 786-0 renal and 35.2% in the assay with COLO 205 colon.
Regarding `CC1(C)OC2OC3C(CN)OC(c4ccccc4)OC3C2O1` (stereo not given), the growth was 99.5% in the assay with NCI-H23 lung; 107% with NCI-H226 lung; 125% in the assay with NCI-H322M lung; 93.9% with HOP-62 NSCLC; 124% with NCI-H460 lung; 99% in the assay on NCI-H522 lung. Further, the growth in the assay with A549/ATCC NSCLC is 107%; in the assay with 786-0 renal it was 104%; with COLO 205 colon it was 103%.
As to `O=C(N/N=C/c1ccc([N+](=O)[O-])cc1)c1ccccc1Nc1ccnc(C(F)(F)F)c1`, the growth with NCI-H23 lung was 62.3%; in the assay with NCI-H226 lung it was 70.8%; in the assay with NCI-H322M lung it was 83.3%; in the assay with HOP-62 NSCLC it was 48.8%; in the assay with NCI-H460 lung, 94.3%; with NCI-H522 lung, 67.9%. Besides, the growth in the assay on A549/ATCC NSCLC is 82%; with 786-0 renal, 81.8%; in the assay with COLO 205 colon it was 103%.
On to `O=C(NCCN1CCCC1)n1cc(-c2ccncc2)c(-c2cc(O)cc(Cl)c2)n1`, for which the growth in the assay with NCI-H23 lung is 102%; with NCI-H226 lung it was 93.9%; with NCI-H322M lung, 115%; in the assay on HOP-62 NSCLC, 92.3%; with NCI-H460 lung, 99.2%; in the assay with NCI-H522 lung, 98.6%. The values for the growth with A549/ATCC NSCLC, with 786-0 renal and in the assay on COLO 205 colon were 101%, 79.2% and 76.4%, respectively.
As for `CN(C)c1ccc(/C=C\c2cccc[n+]2C)cc1`, the growth in the assay with NCI-H23 lung is 46.6%; in the assay with NCI-H226 lung, 67.7%; in the assay with NCI-H322M lung it was 102%; with HOP-62 NSCLC, 48%; with NCI-H460 lung it was 69.5%; with NCI-H522 lung it was 30.5%. The growth in the assay with A549/ATCC NSCLC was 20.8%; in the assay with 786-0 renal it was 69.3%; in the assay on COLO 205 colon it was -35.6% (active).
Regarding `CCN1C(=O)C(C)C=C(C)C=C1C` (stereo not given), the growth in the assay on NCI-H23 lung is 102%; with NCI-H226 lung it was 102%; with NCI-H322M lung, 108%; in the assay on HOP-62 NSCLC, 105%; in the assay on NCI-H460 lung, 113%; in the assay on NCI-H522 lung, 84.5%. The values for the growth in the assay with A549/ATCC NSCLC, with 786-0 renal and in the assay with COLO 205 colon were 105%, 115% and 104%, respectively.
`Cc1nc(N)nc2c1CCC(Nc1ccccc1)S2` (stereo not given): the growth in the assay on NCI-H23 lung is 104%; in the assay on NCI-H226 lung, 99.1%; with NCI-H322M lung it was 101%; in the assay with HOP-62 NSCLC it was 112%; with NCI-H460 lung it was 109%; with NCI-H522 lung, 91%. Moreover, the growth in the assay with A549/ATCC NSCLC was 97.6%; with 786-0 renal, 103%; with COLO 205 colon, 107%.
